Sampled rows, rich in hits. Any-hit rate of the full collection: about 19%.
TDP1 cell noCPT: qHTS for Inhibitors of human tyrosyl-DNA phosphodiesterase 1 (TDP1): qHTS in cells in absence of CPT. DT40 Tdp1-/- hTDP1 cells, no CPT, ATP luminescence, 48 h. Potency, µM (series often up to 46.2 µM), without a hit: at the highest dose activity change, negative = growth inhibition, hits mostly inhibitors. 420,000 tested, 15% active; note: nearly all actives have a fitted effect of over 55% in size
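Chicken DT40 Tdp1-/- cells complemented with human TDP1, screened without camptothecin (DMSO vehicle only), 400 cells/well. Compounds pin-transferred, cells incubated at 37 °C for at least 48 hr. Growth read as ATP-dependent luminescence (CellTiter-Glo, 30 min at RT).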
KB-V1 cytotox: KB-V1 MDR subline cytotoxicity. KB-V1 MDR cells viability, CellTiter-Glo, 72 h. Potency, µM (series often up to 46.1 µM), hits mostly cytotoxic. 400,000 tested, 3.4% active; note: nearly all actives have a fitted effect of over 60% in size
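Readout: CellTiter-Glo luminescence, 10 min after addition. Cells: KB-V1 MDR subline, 72 h at 37 degrees C with compound. Analysis: corrected, normalized data fitted to concentration-effect curves.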
DT40 TDP1 CPT: DT40-hTDP1 cell growth loss with CPT | chicken DT40 Tdp1-/-;hTDP1 cells + 20 nM CPT, ATP luminescence, 48 h | Potency, µM (top dose mostly 46.2 µM), without a hit: at the highest dose activity change, negative = growth inhibition, most hits filed as inhibitors | 420,000 tested, 12% active; note: nearly all actives have a fitted effect of over 55% in size
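Chicken DT40 Tdp1-/- cells stably complemented with human TDP1 were seeded at 400 cells/well in medium containing 20 nM camptothecin, exposed to pin-transferred compounds, and grown at 37 °C for at least 48 hr. Viability was read as ATP luminescence.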
HT1080 IDH1KD tx: HT-1080 IDH1 knockdown cell toxicity (counter line) | HT-1080 IDH1 knockdown viability, ATP luminescence, 48 h | Potency, µM (titrated, usually from 46.1 µM), without a hit: top-dose activity, negative = toxicity, actives largely listed as cytotoxic | 360,000 tested, 2% active | AID 686971;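 note: 0% = DMSO wells and -100% = cell-free medium wells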
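Viability of IDH1-knockdown HT-1080 fibrosarcoma cells was assessed by CellTiter-Glo after 48 h at 37 °C with titrated compound; concentration-effect curves were classified by fit quality and response size.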
HT1080NT lethal: kills 2HG-producing HT-1080-NT fibrosarcoma cells; HT-1080-NT fibrosarcoma viability, CellTiter-Glo ATP luminescence, 48 h; Potency, µM (doses to about 46.1 µM), inactives show at the top dose activity, negative = less viability, actives largely listed as cytotoxic; 360,000 tested, 1.6% active;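 note: NT is the 2HG producing partner of a matched IDH1 knockdown line; 0% = DMSO-treated cells and -100% = media-only wells without cells; nearly all actives have a fitted effect of over 55% in size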
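Fibrosarcoma NT cells, 750 per well in 5% FBS RPMI, were exposed to compound for 48 hours. Viability: CellTiter-Glo luminescence.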
KB-3-1 tox: kills parental KB-3-1 adenocarcinoma cells | KB-3-1 viability, CellTiter-Glo ATP luminescence, 72 h | Potency, µM (doses to about 46.1 µM), usual class: cytotoxic | 400,000 tested, 1.4% active; note: nearly all actives have a fitted effect of over 60% in size
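72 h, 37 °C compound treatment of KB-3-1 parental cells; CellTiter-Glo added, 10 min, luminescence read. Data corrected against DMSO-only plates and normalized before curve fitting.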
Active calls of the source: *; i = inactive; ? = inconclusive; / = not tested or not shown. Calls come from the whole dose curve; as a rule, active = well fitted curve in the direction sought with a large enough effect; inconclusive = small, poorly fitted or top-dose-only effect, or another doubt; inactive = no such curve, though single readings can be large; an effect the other way counts as inactive or inconclusive. Unless noted, % is set by controls: 0 for no effect and ±100 for the full control effect; potency is the fitted concentration of half-maximal effect.

SMILES	TDP1 cell noCPT	KB-V1 cytotox	DT40 TDP1 CPT	HT1080 IDH1KD tx	HT1080NT lethal	KB-3-1 tox
COc1cc(NC(=O)c2cc([N+](=O)[O-])ccc2NC(=O)CNC2CCCCC2)cc(OC)c1	16µM*	?	21µM*	-11%	-4%	i
CCOC(=O)c1ccc(Nc2nnc(C)c3ccccc23)cc1	16µM*	i	-12%	-3%	?	i
COc1ccccc1N(CC(=O)NCCN1CCOCC1)S(=O)(=O)c1ccccc1	-2%	i	-3%	7%	4%	i
Cc1c(CC(=O)NCCCO)c(=O)oc2cc3c(cc12)CCC(C)(C)O3	-29%	i	-13%	0%	1%	i
CC(C)(C)OC(=O)N1CCC(c2c(C(=O)N3CCN(C4CCCCC4)CC3)cnn2-c2ccc(F)cc2)CC1	10%	i	-18%	-6%	14%	i
Cn1nnnc1SCCNS(=O)(=O)c1ccccc1	-22%	i	-4%	25%	24%	i
CN(C)C(=O)c1cccc(-c2cnc3c(NC=O)cc(-c4cccc(F)c4)cn23)c1	15µM*	?	21µM*	18%	29%	i
CCOC(=O)C1=C(CN2CCC(C)CC2)NC(=O)NC1c1ccc(F)cc1 (stereo unspecified)	-26%	i	-5%	/	/	i
COc1ccc(CN2CCC2(C)C(=O)NCc2ccc3c(c2)OCO3)c2ccccc12 (stereo unspecified)	?	i	23µM*	-26%	-23%	i
O=S(=O)(c1ccc(Cl)cc1)c1nc(-c2ccco2)oc1SCc1ccccc1F	16µM*	i	23µM*	/	/	i
COc1ccc2sc(-c3ccc(S(C)(=O)=O)cc3)c(C#CCO)c2c1	21µM*	?	15µM*	-27%	?	i
O=C(c1cnc2c(c1)COc1ccccc1-2)c1ccccc1O	?	i	?	/	/	?
CC(OC(=O)c1ccccc1C(=O)N(C)c1ccccc1)C(=O)Nc1ccccc1[N+](=O)[O-] (stereo unspecified)	-32%	i	-28%	-7%	6%	i
O=C(/C=C/c1cccc([N+](=O)[O-])c1)c1cccs1	2.3µM*	?	3.7µM*	16µM*	10µM*	?
CCOC(=O)[C@]12CCC=C1N(Cc1ccc(Cl)cc1Cl)C(=O)[C@H](CC(=O)NCCCN1CCCC1=O)C2	?	i	18µM*	3%	-2%	i
CCOC(=O)c1c(NC(=S)Nc2ccc(Cl)cc2)sc2c1CCN(C)C2	?	i	16µM*	-19%	-26%	i
CCN(c1ccccc1)S(=O)(=O)c1ccc(C(=O)N2CCN(c3ccccc3)CC2)cc1	21µM*	i	?	-14%	-2%	i
Cc1ccc(S(=O)(=O)NCCC(c2ccc(F)cc2)c2ccco2)cc1 (stereo unspecified)	?	21µM*	?	-23%	-8%	?
O=c1c2[nH]c3ccccc3c2nc(SCc2cccc(F)c2)n1-c1ccccc1	23µM*	/	?	/	/	/
CCc1ccccc1NC(=O)N[C@H](C(=O)O)C(C)CC (stereo partly specified)	15µM*	i	?	6%	1%	i
CN(C)c1ccc(/C=C/c2ccnc3ccc(O)cc23)cc1	?	i	?	/	/	?
CCc1ncc(C(O)c2ccc(Cl)cc2)n1Cc1ccccc1 (stereo unspecified)	12µM*	?	18µM*	?	-9%	?
Cc1ccc(NC(=O)CC(=O)Nc2ccc(C)cc2C)c(C)c1	0%	i	-11%	4%	2%	?
O=C1c2ccccc2C(=O)N1S(=O)(=O)c1ccccc1	19%	?	-17%	14%	18%	i
O=C(CBr)c1ccc(Oc2ccc(C(=O)C[n+]3ccccc3Cl)cc2)cc1	?	i	?	/	/	i
SMILES	TDP1 cell noCPT	KB-V1 cytotox	DT40 TDP1 CPT	HT1080 IDH1KD tx	HT1080NT lethal	KB-3-1 tox
Fc1ccc(-c2nnc(NC3=NCCCCC3)o2)cc1	13µM*	i	?	?	?	?
CCc1c(C)nc(SCCOc2ccc(OC)cc2)[nH]c1=O	?	i	?	4%	6%	i
CCOc1cc(C#N)c(NC(=O)c2ccc(OC)c(S(=O)(=O)N3CCN(c4ccccc4)CC3)c2)cc1OCC	?	i	?	/	/	i
COCCNC(=O)C1(C)CCN(C(=O)c2ccc3c(c2)C(C)(C)CCC3(C)C)C1 (stereo unspecified)	26µM*	i	?	2%	2%	i
Cc1ccccc1CNC(=O)c1sc2ncnc(N(C)C3CCCCC3)c2c1C	21µM*	?	?	/	/	i
O=C1C(Cl)=C(N2CCCC2)C(=O)N1c1ccc(F)cc1	-16%	?	?	5%	11%	i
CCc1ccccc1Nc1nc(N)nc(COC(=O)c2cccn2C)n1	-18%	15µM*	-21%	6.3µM*	?	i
COc1ccc(-c2nnc(-c3ccc(N)cc3)o2)cc1	-16%	i	-1%	2%	1%	i
NCCCNc1ccc([N+](=O)[O-])cc1C(F)(F)F	13µM*	i	-6%	-2%	0%	i
COc1ccc(C(NC(=O)/C=C/c2ccco2)c2ccc(OC)c(OC)c2)cc1OC	2%	i	-11%	8%	8%	i
O=C(NCC(c1ccco1)N1CCN(c2ccccc2)CC1)C(=O)NC1CCCCC1 (stereo unspecified)	-28%	i	-29%	0%	7%	i
O=C1CC(Sc2ccc(Cl)cc2)C(=O)N1c1ccc2c(c1)OCCO2 (stereo unspecified)	15µM*	i	2.9µM*	-17%	-19%	i
Cc1ccc(C)c(NC(=O)CSc2ncnc3nc[nH]c23)c1	-9%	i	-15%	7%	2%	i
COc1ccc(Cl)c(N2CCN(CCCNC(=O)Nc3ccc(C)cc3)CC2)c1	?	i	?	?	?	23µM*
CCOC(=O)C1(C)CCCN(C(=O)c2ccc(-c3ccccc3)cc2)C1 (stereo unspecified)	16µM*	i	?	-3%	1%	i

From PubChem BioAssay
